According to publication PMC5540273 (PLoS ONE, 2017):

Test system: RPS6KA4(Kin.Dom.1-N-terminal)
Conditions: concentration: 1 μM,replicates: in singlicate; n = 1
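Also: KINOMEscan kinase panel screen.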

| SMILES | %Inh |
| --- | --- |
| Cc1ccn2nc(-c3ccc(F)cc3)c(-c3ccncc3)c2c1.Cl [GW457859] | 0% |
| CS(=O)c1ccc(-c2coc3ccc(-c4n[nH]c(=O)o4)cc23)cc1 (centres unmarked) | 26% |
| C[C@@H](Oc1cc(-n2cnc3cc(-c4cnn(C)c4)ccc32)sc1C(N)=O)c1ccccc1Cl [GSK580432] | 82% |
| CN1CCN(CCCNc2nccc(-c3c(-c4ccc(F)cc4)nn4cc(C(N)=O)ccc34)n2)CC1 [GW622475] | 13% |
| C[C@@H](Oc1cc(-n2cnc3ccc(-c4ccncc4)cc32)sc1C(N)=O)c1ccccc1Cl [GSK483724] | 20% |
| CS(=O)(=O)c1cccc(CNc2nc(Nc3ccc4c(c3)[C@@H]3C[C@@H]4CNC3=O)ncc2C(F)(F)F)c1 | 33% |
| COc1cc(Nc2nccc(N3CCC(NC(=O)c4cccc(C#N)c4)C3)n2)cc(OC)c1OC (centres unmarked) [GSK1379751] | 0% |
| COc1cccc(OC)c1C(=O)Nc1cccc(-c2nn3ccccc3c2-c2ccnc(Nc3cccc(F)c3)n2)c1 [GSK361065] | 8% |
| O=C(NOCC1CC1)c1cc(Br)c(F)c(F)c1Nc1ccc(I)cc1Cl | 0% |
| CNC(=O)c1ccccc1Nc1nc(Nc2cccc(CS(C)(=O)=O)c2)ncc1C.O=CO [GSK1520489] | 95.7% |
| C[C@@H]1CNc2c(sc3ccc4nc(-c5ccc(O)cc5)ccc4c23)C(=O)N1 | 6% |
| O=C(Nc1cccc(Oc2ccc3nccn3n2)c1)Nc1cccc(C(F)(F)F)c1 | 24% |
| NC(=O)Nc1sc(-c2ccc(F)cc2)cc1C(N)=O [GW789449] | 46% |
| NC(=O)c1ccc(-c2cc3ncnc(SCC(=O)O)c3s2)cc1 | 0% |
| Cc1n[nH]c2cc(Nc3ccnc(Nc4cccc(CN5CCOCC5)c4)n3)ccc12 [GW682569] | 0% |
| O=c1[nH]cc(-c2ccc(O)cc2)c2sc(-c3ccncc3)cc12 [GSK1033723] | 0% |
| COC(=O)Nc1nc2cc(Oc3ccc(NC(=O)Nc4cc(C(F)(F)F)ccc4Cl)cc3)ccc2[nH]1.Cl [GW697465] | 0% |
| O=C1NCCc2[nH]c(-c3ccncc3)cc21 | 15% |
| Cl.Cl.NC[C@H](CC1CCCCC1)NC(=O)c1ccc(-c2ccnc3[nH]ccc23)s1 [GSK1581428] | 82% |

| SMILES | %Inh |
| --- | --- |
| CC(=O)Nc1nc2cnc(Nc3cc(NC(=O)c4cccc(CC(C)(C)C#N)c4)ccc3C)nc2s1 | 0% |
| O=C(Nc1ccc(Oc2ccc3nc(NC(=O)C4CC4)cn3n2)c(F)c1)c1cccn(-c2ccccc2)c1=O | 50% |
| CC(=O)Nc1ccc(-c2cc3ncnc(SCC(=O)O)c3s2)cc1 | 6% |
| COC(=O)c1cccc(NC(=O)NC2CCN(c3ccnc(NCc4ccc(F)cc4)n3)CC2)c1 [GSK1379860] | 7% |
| COc1ccc(Nc2nccc(N3CCC(NC(=O)c4cccc(C#N)c4)C3)n2)cc1 (centres unmarked) [GSK1379730] | 15% |
| Cn1ccc2ncnc(Oc3ccc(NC(=O)Nc4cncc(C(F)(F)F)c4)c(Cl)c3)c21 | 0% |
| Cn1ccc2ncnc(Oc3ccc(NC(=O)Nc4cnn(C(C)(C)C)c4)c(Cl)c3)c21 | 0% |
| COc1cccc(C2=C(Nc3cccc(Cl)c3)C(=O)NC2=O)c1 [SB-341556] | 11% |
| Cn1ccc2ncnc(Oc3ccc(NC(=O)Nc4cccc(C(F)(F)F)c4)c(F)c3)c21 | 37% |
| CC(C(=O)NC1CCN(c2ccnc(Nc3ccc(F)cc3)n2)C1)c1ccc(Cl)cc1 (centres unmarked) [GSK1379713] | 6% |
| O=C(NCC1CC1)c1ccc(-c2cc(C(=O)NC3CC3)ccc2F)cc1 [GW810445] | 7% |
| Cc1cccc2c(-c3ccncc3)c(-c3ccc(F)cc3)nn12.Cl [GW461487] | 0% |
| c1ccc(Oc2ccc(Nc3ccnc4ccc(-c5ccccn5)cc34)cc2)cc1 [GW407034] | 11% |
| O=C(Nc1ccccc1)c1cccc(Oc2ccc3nccn3n2)c1 | 0% |
| Cc1ccc2c(-c3ccnc(Nc4ccc(C(F)(F)F)cc4)n3)cnn2n1 [GW819776] | 28% |
| CC(C)c1nc(-c2cccc(NS(=O)(=O)c3ccccc3)c2)c(-c2ccnc(Nc3ccc4c(c3)CN(C)CC4)n2)s1 [GSK1649598] | 33% |
| CN(c1ccccc1CNc1nc(Nc2ccc3c(c2)CC(=O)N3)ncc1C(F)(F)F)S(C)(=O)=O | 89% |
| CCn1c(-c2nonc2N)nc2cncc(Br)c21 [SB-738004] | 3% |

Test system: RPS6KA4(Kin.Dom.2-C-terminal)
Conditions: concentration: 1 μM,replicates: in singlicate; n = 1

| SMILES | %Inh |
| --- | --- |
| Cc1ccn2nc(-c3ccc(F)cc3)c(-c3ccncc3)c2c1.Cl [GW457859] | 0% |
| CS(=O)c1ccc(-c2coc3ccc(-c4n[nH]c(=O)o4)cc23)cc1 (centres unmarked) | 85% |
| C[C@@H](Oc1cc(-n2cnc3cc(-c4cnn(C)c4)ccc32)sc1C(N)=O)c1ccccc1Cl [GSK580432] | 0% |
| CN1CCN(CCCNc2nccc(-c3c(-c4ccc(F)cc4)nn4cc(C(N)=O)ccc34)n2)CC1 [GW622475] | 0% |
| C[C@@H](Oc1cc(-n2cnc3ccc(-c4ccncc4)cc32)sc1C(N)=O)c1ccccc1Cl [GSK483724] | 0% |
| CS(=O)(=O)c1cccc(CNc2nc(Nc3ccc4c(c3)[C@@H]3C[C@@H]4CNC3=O)ncc2C(F)(F)F)c1 | 0% |
| COc1cc(Nc2nccc(N3CCC(NC(=O)c4cccc(C#N)c4)C3)n2)cc(OC)c1OC (centres unmarked) [GSK1379751] | 0% |
| COc1cccc(OC)c1C(=O)Nc1cccc(-c2nn3ccccc3c2-c2ccnc(Nc3cccc(F)c3)n2)c1 [GSK361065] | 14% |
| O=C(NOCC1CC1)c1cc(Br)c(F)c(F)c1Nc1ccc(I)cc1Cl | 0% |
| CNC(=O)c1ccccc1Nc1nc(Nc2cccc(CS(C)(=O)=O)c2)ncc1C.O=CO [GSK1520489] | 0% |
| C[C@@H]1CNc2c(sc3ccc4nc(-c5ccc(O)cc5)ccc4c23)C(=O)N1 | 98.8% |
| O=C(Nc1cccc(Oc2ccc3nccn3n2)c1)Nc1cccc(C(F)(F)F)c1 | 0% |
| NC(=O)Nc1sc(-c2ccc(F)cc2)cc1C(N)=O [GW789449] | 7% |
| NC(=O)c1ccc(-c2cc3ncnc(SCC(=O)O)c3s2)cc1 | 24% |
| Cc1n[nH]c2cc(Nc3ccnc(Nc4cccc(CN5CCOCC5)c4)n3)ccc12 [GW682569] | 0% |
| O=c1[nH]cc(-c2ccc(O)cc2)c2sc(-c3ccncc3)cc12 [GSK1033723] | 0% |
| COC(=O)Nc1nc2cc(Oc3ccc(NC(=O)Nc4cc(C(F)(F)F)ccc4Cl)cc3)ccc2[nH]1.Cl [GW697465] | 0% |
| O=C1NCCc2[nH]c(-c3ccncc3)cc21 | 92.7% |
| Cl.Cl.NC[C@H](CC1CCCCC1)NC(=O)c1ccc(-c2ccnc3[nH]ccc23)s1 [GSK1581428] | 79% |

| SMILES | %Inh |
| --- | --- |
| CC(=O)Nc1nc2cnc(Nc3cc(NC(=O)c4cccc(CC(C)(C)C#N)c4)ccc3C)nc2s1 | 2% |
| O=C(Nc1ccc(Oc2ccc3nc(NC(=O)C4CC4)cn3n2)c(F)c1)c1cccn(-c2ccccc2)c1=O | 0% |
| CC(=O)Nc1ccc(-c2cc3ncnc(SCC(=O)O)c3s2)cc1 | 47% |
| COC(=O)c1cccc(NC(=O)NC2CCN(c3ccnc(NCc4ccc(F)cc4)n3)CC2)c1 [GSK1379860] | 0% |
| COc1ccc(Nc2nccc(N3CCC(NC(=O)c4cccc(C#N)c4)C3)n2)cc1 (centres unmarked) [GSK1379730] | 0% |
| Cn1ccc2ncnc(Oc3ccc(NC(=O)Nc4cncc(C(F)(F)F)c4)c(Cl)c3)c21 | 0% |
| Cn1ccc2ncnc(Oc3ccc(NC(=O)Nc4cnn(C(C)(C)C)c4)c(Cl)c3)c21 | 5% |
| COc1cccc(C2=C(Nc3cccc(Cl)c3)C(=O)NC2=O)c1 [SB-341556] | 0% |
| Cn1ccc2ncnc(Oc3ccc(NC(=O)Nc4cccc(C(F)(F)F)c4)c(F)c3)c21 | 0% |
| CC(C(=O)NC1CCN(c2ccnc(Nc3ccc(F)cc3)n2)C1)c1ccc(Cl)cc1 (centres unmarked) [GSK1379713] | 5% |
| O=C(NCC1CC1)c1ccc(-c2cc(C(=O)NC3CC3)ccc2F)cc1 [GW810445] | 0% |
| Cc1cccc2c(-c3ccncc3)c(-c3ccc(F)cc3)nn12.Cl [GW461487] | 0% |
| c1ccc(Oc2ccc(Nc3ccnc4ccc(-c5ccccn5)cc34)cc2)cc1 [GW407034] | 0% |
| O=C(Nc1ccccc1)c1cccc(Oc2ccc3nccn3n2)c1 | 10% |
| Cc1ccc2c(-c3ccnc(Nc4ccc(C(F)(F)F)cc4)n3)cnn2n1 [GW819776] | 0% |
| CC(C)c1nc(-c2cccc(NS(=O)(=O)c3ccccc3)c2)c(-c2ccnc(Nc3ccc4c(c3)CN(C)CC4)n2)s1 [GSK1649598] | 0% |
| CN(c1ccccc1CNc1nc(Nc2ccc3c(c2)CC(=O)N3)ncc1C(F)(F)F)S(C)(=O)=O | 46% |
| CCn1c(-c2nonc2N)nc2cncc(Br)c21 [SB-738004] | 86% |
